Compound activity (PubChem)
Compounds with a hit are over-represented: about 7.1% of the library has one in this group of screens.
MCF10A rereplic: DNA re-replication induction in MCF 10a cells | AID 624296 | 2.9% of 350,000 active | Potency, µM (highest dose often 46.1 µM), inactives show at the top dose activity, positive = re-replication, most hits filed as activators | MCF 10A DNA re-replication, Hoechst nuclear intensity, 48 h; note: % of control where 0% means no effect; nearly all actives have a fitted effect of over 50% in size
SW480 rerep: induces DNA re-replication in SW480 colon adenocarcinoma cells. SW480 DNA re-replication, Hoechst DNA content imaging, 48 h. Potency, µM (titrated, usually from 46.1 µM), inactives show at the top dose re-replication activation, usual class: activators. 1.8% of 340,000 active. AID 624297; note: % of control where 0% means no effect; nearly all actives have a fitted effect of over 55% in size
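Image-based DNA-content assay: after two days of treatment, nuclei were labelled with the DNA dye Hoechst and imaged, and hits were compounds raising the count of nuclei showing high fluorescence intensity.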
ELG1 genotox: induces genotoxicity in HEK293T cells with luciferase-tagged ELG1; 1.3% of 330,000 active; AID 504466; Potency, µM (top dose mostly 46 µM), for the others: top-dose activity change, positive = activation, usual class: activators; HEK293T ELG1-luciferase reporter, luminescence, 16 h; note: % of control where 0% means no effect; nearly all actives have a fitted effect of over 60% in size
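Genotoxic stress is detected as increased luminescence from luciferase-tagged ELG1 in HEK293T cells, measured with ONE-Glo after a 16 hr treatment at 37 °C.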
p53 reactivator: re-activators of mutant p53 | H1299 p53-A138V BP100-luciferase reporter, luminescence, 24 h | Potency, µM (top dose mostly 92.2 µM), without a hit: at the top dose activity change, positive = activation, actives largely listed as activators | 0.063% of 320,000 active; note: % of control where 0% means no effect; nearly all actives have a fitted effect of over 45% in size
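p53-null H1299 cells stably carrying temperature-sensitive p53-A138V and a BP100-luciferase reporter were pinned with compounds (4-point, 1:5 series) and held 24 hrs at 37 deg C. Luminescence was read 10 min after detection reagent.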
ELG1 DNA repair: blocks ELG1-dependent DNA repair in HEK293T cells. 2.3% of 330,000 active. Potency, µM (series often up to 46.1 µM), for inactives: top-dose activity change, negative = inhibition, hits mostly inhibitors. HEK293T ELG1-luciferase reporter, luminescence, 16 h; DNA damage induced by 5-fluorouridine; note: % is set by controls: 0 for no effect and ±100 for the full control effect; nearly all actives have a fitted effect of over 55% in size
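HEK293T cells expressing luciferase-tagged ELG1 (2,000/well) received 5-Fluorouridine plus compound or DMSO for 16 hr at 37 °C. Luciferase was read by ONE-Glo luminescence after 30 min at room temperature.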
A-T KAP1 phos: candidate therapy for ataxia-telangiectasia. F2112 A-T fibroblasts, KAP-1 phosphorylation AlphaLISA; neocarzinostatin DNA damage 30 min before lysis. Potency, µM (highest dose often 57.5 µM), without a hit: at the top dose activation, hits mostly activators. 0.19% of 320,000 active. AID 485349; note: % of control where 0% means no effect; nearly all actives have a fitted effect of over 45% in size
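hTERT-immortalized A-T patient fibroblasts (F2112), 500 cells/well in OPTI-MEM, 1% FBS, got compounds for 60 min, then NCS for 30 min at 37C. Lysates were then assayed for phospho-KAP-1 by AlphaLISA (anti-pKAP1 donor, anti-KAP1 acceptor beads), 6 hr at 25C.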
* = called active by the depositor; ? = inconclusive; / = not tested or not shown; [ ] = dose if it differs, or a comment. Calls come from the whole dose curve; as a rule, active = well fitted curve in the direction sought with a large enough effect; inconclusive = small, poorly fitted or top-dose-only effect, or another doubt; inactive = no such curve, though single readings can be large; an effect the other way counts as inactive or inconclusive. Potency is the fitted concentration of half-maximal effect.

SMILES	MCF10A rereplic	SW480 rerep	ELG1 genotox	p53 reactivator	ELG1 DNA repair	A-T KAP1 phos
CSc1ccccc1C(=O)N1CCN(c2cccc(Cl)c2)CC1	?	23.1µM*	-10.8%	-5.3%	20.6µM*	3.1%
CCOc1ccccc1C(=O)Nc1ccccc1C(N)=O	4.4%	-5.4%	-3.9%	-2.2%	-10.6%	/
CC(C)(C)OC(=O)N1CCCC1C(=O)NCCc1ccccc1 (stereo unspecified)	?	0.4%	0.9%	3.3%	11.3%	9.0%
CC(=O)c1cccc(NCC(=O)N2CCN(S(=O)(=O)c3ccccc3)CC2)c1	3.0%	-32.1%	0.9%	-12.2%	9.2%	-8.4%
Cc1ccc(NC(=O)CN2C(=O)S/C(=C\c3ccc(-c4cccc(C(=O)O)c4C)o3)C2=O)cc1C	12.6µM*	?	0.5%	3.0%	-4.4%	1.1%
CCCCCCc1cc2cc(S(=O)(=O)c3ccc(F)c(Cl)c3)c(=O)oc2cc1O	?	2.59µM*	-4.9%	13.8%	?	28.2µM*
CCN(CC)c1ccc2cc(C(N)=O)c(=O)oc2c1	13.5%	?	12.7%	25.3%	?	?
CC(C)(C)C#CCn1c(/C=[N+](\[O-])C2CCCCC2)nc2ccccc21	14.2%	?	-0.6%	6.3%	-7.3%	-8.8%
COc1cc(NC(=O)c2ccc(S(=O)(=O)N(C)c3ccccc3OC)cc2)cc(OC)c1	?	1.5%	-7.1%	-7.3%	14.6µM*	-1.7%
CNc1ccccc1C(C)(C)c1cc(-c2cccc(OC)c2)no1	11.5%	-14.6%	-0.5%	-3.2%	1.46µM*	27.5%
CN1/C(=C\C(=O)COC(=O)c2ccc(O)c(O)c2)C(C)(C)c2ccccc21	?	16.2%	5.7%	0.7%	20.6µM*	-12.2%
Nc1sccc1C(=O)c1ccc(Cl)cc1	9.5%	-2.0%	11.2µM*	?	?	0.7%
O=C1/C(=C/c2ccncc2)SC(=S)N1C1CCS(=O)(=O)C1 (stereo unspecified)	20.6µM*	21.0%	-6.2%	-12.0%	?	-5.3%
O=S(=O)(Nc1ccc(Br)cc1)c1cccc(NS(=O)(=O)c2cccs2)c1	7.31µM*	-6.4%	/	/	/	/
COc1ccc(CN(CCC(c2ccccc2)C2CCOC(C)(C)C2)C(C)=O)cc1 (stereo unspecified)	8.0%	?	-7.6%	-12.9%	16.4µM*	3.0%
CN1CCN(c2ccc(NC(=O)c3ccc4c(c3)OCCO4)cc2)CC1	?	-7.5%	4.61µM*	?	?	-1.7%
O=C(COc1ccc2ccccc2c1Br)Nc1ccncc1	?	?	8.4%	-3.0%	9.8%	8.0%
Cc1ccc2nc(SCC(=O)Nc3ccccc3N3CCOCC3)c(C#N)cc2c1	?	?	-1.6%	0.9%	4.11µM*	/
CCCc1ccc(C(C)NC(=S)NC2CCCCC2)cc1 (stereo unspecified)	21.0%	?	-4.8%	3.3%	-13.7%	-2.9%
COCC1CCN(C(=O)C2CCC(=O)N(CCc3cccc(F)c3)C2)CC1 (stereo unspecified)	-0.5%	-3.3%	0.7%	24.6%	-10.1%	1.7%
Cc1cc(NCCCN2CCOCC2)n2nc(C)c(-c3ccccc3)c2n1	-6.9%	6.1%	-0.4%	0.7%	-17.7%	-2.7%
Nc1nnc(N2CCCCC2)s1	-12.0%	-3.9%	0.9%	-0.6%	-6.8%	-3.1%
COc1ccc2c(c1)CCc1cc(C(=O)N3CCN(c4ccc(N5CCOCC5)nn4)CC3)sc1-2	?	9.3%	-28.6%	-7.9%	20.6µM*	6.2%
COc1ccc2oc(=O)c(C(=O)NC(C)c3ccccc3)cc2c1 (stereo unspecified)	?	18.6%	-1.0%	/	?	5.0%
COc1cc(/C=C2\CCC/C(=C\c3ccc(O)c(OC)c3)C2=O)ccc1O	4.11µM*	?	-10.8%	-15.3%	?	-3.3%
SMILES	MCF10A rereplic	SW480 rerep	ELG1 genotox	p53 reactivator	ELG1 DNA repair	A-T KAP1 phos
Cc1cc(NS(C)(=O)=O)c(=O)n(Cc2c(F)cccc2Cl)c1	4.8%	-10.5%	-2.4%	/	-5.2%	-1.0%
CC(=O)N1CCc2c(sc(NC(=O)C3COc4ccccc4O3)c2C(N)=O)C1 (stereo unspecified)	10.8%	-0.5%	20.4%	-10.4%	-7.2%	7.2%
COC(=O)C1=C(C)NC(C)=C(C(=O)OCC2CCCO2)C1c1ccc(Cl)c([N+](=O)[O-])c1 (stereo unspecified)	/	/	-20.0%	-16.3%	10.3µM*	-5.4%
COCCCNC(=O)CC1C[C@H](C(=O)N2CCCCC2)[C@@]2(CCc3ccccc3)c3[nH]c4ccc(OC)cc4c3CCN2C1=O (stereo partly specified)	-0.6%	18.4µM*	4.0%	-16.9%	-15.8%	-5.0%
Cc1ccc(C)c(N2CCN(CC(=O)Nc3ccc([N+](=O)[O-])cc3C(=O)Nc3ccccc3F)CC2)c1	11.7%	0.6%	-0.2%	-2.0%	?	6.6%
CCOC(=O)c1c(NC(=O)c2ccccc2C)sc2c1CC(C)(C)OC2	?	-3.0%	-6.5%	-6.8%	?	9.6%
O=C(NCc1ccco1)Nc1cccc([N+](=O)[O-])c1	11.9%	-0.9%	-2.7%	-0.5%	11.2%	4.1%
COc1ccc([C@]23Cc4ccccc4C(O2)C2=C(CC(C)(C)CC2=O)O3)cc1	/	/	/	/	/	-0.3%[11.5 µM]
c1ccc2c(-c3csc(-c4ccncc4)n3)c[nH]c2c1	?	20.6µM*	?	3.6%	?	4.6%
